PfHsp40 rescue – rescue of PfHsp40-mediated yeast toxicity. S. cerevisiae expressing PfHsp40, growth rescue, ATP luminescence. growth rescue, % at 12.5 µM. 340,000 compounds, 0.68% hits. AID 504582; in the data active = growth rescue above about 28%, passing the limit was not always enough; inconclusive = no clear call, values can overlap the other calls;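 note: yeast W303a lacking pdr1 and pdr3 grown in galactose medium; growth measured after three days at 30 °C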
MazEF act – increases E. coli MazEF RNase cleavage of RNA | AID 504720 | 350,000 compounds, 0.32% hits | FAM/BHQ RNA-DNA oligo cleavage fluorescence, 5 h | activation, % at 20 µM; in the data active = activation above about 50%
BoNT A protease – BoNT A light chain protease inhibition | inhibition, % at 10 µM | 360,000 compounds, 0.17% hits | multiplex microsphere protease substrate cleavage, flow cytometry
Autofluor counter – compound fluorescence in toxin protease inhibitor counterscreen; fluorescence intensity (test concentration not listed); compound autofluorescence counterscreen, microsphere flow cytometry; hits give high values; 360,000 compounds, 3.1% hits; in the data active = fluorescence intensity above about 16000; inconclusive = no clear call, values can overlap the other calls
Anthrax LF inh2 – anthrax lethal factor protease inhibition; 360,000 compounds, 0.12% hits; multiplex microsphere protease cleavage assay, LF; inhibition, % at 10 µM
Target sequence (P15917 whole entry, looked up): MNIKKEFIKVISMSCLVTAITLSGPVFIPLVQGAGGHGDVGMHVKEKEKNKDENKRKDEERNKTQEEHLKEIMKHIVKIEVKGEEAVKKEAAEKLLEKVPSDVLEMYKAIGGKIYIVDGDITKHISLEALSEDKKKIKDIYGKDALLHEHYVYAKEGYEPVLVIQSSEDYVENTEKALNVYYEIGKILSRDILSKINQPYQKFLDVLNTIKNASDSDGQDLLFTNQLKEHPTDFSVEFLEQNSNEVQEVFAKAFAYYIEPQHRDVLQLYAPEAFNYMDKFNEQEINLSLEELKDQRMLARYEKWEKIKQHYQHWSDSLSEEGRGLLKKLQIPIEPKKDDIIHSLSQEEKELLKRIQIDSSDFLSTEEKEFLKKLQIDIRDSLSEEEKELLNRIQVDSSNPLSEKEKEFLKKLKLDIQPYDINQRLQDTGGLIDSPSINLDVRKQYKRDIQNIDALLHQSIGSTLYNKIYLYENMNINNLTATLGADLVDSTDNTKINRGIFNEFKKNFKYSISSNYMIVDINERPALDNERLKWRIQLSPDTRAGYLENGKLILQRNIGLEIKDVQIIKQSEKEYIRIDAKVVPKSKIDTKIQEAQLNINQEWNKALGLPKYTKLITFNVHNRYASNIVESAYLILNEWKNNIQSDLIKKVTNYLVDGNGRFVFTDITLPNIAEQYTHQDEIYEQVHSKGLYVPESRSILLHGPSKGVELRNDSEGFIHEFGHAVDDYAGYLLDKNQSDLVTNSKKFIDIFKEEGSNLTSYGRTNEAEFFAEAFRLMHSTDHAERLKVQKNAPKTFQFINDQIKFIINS
BoNT F protease – inhibitors of Botulinum neurotoxin F light chain protease; Multiplex microsphere protease cleavage assay, flow cytometry; 360,000 compounds, 0.22% hits; AID 588497; inhibition, % at 10 µM; in the data active = inhibition above about 35%, passing the limit was not always enough; inconclusive = no clear call, values can overlap the other calls
Hits are given with their value; 0 = inactive; ? = inconclusive; - = no result shown; + = active, no number. In the library only some 4.3% were active in any assay of this set; here they are far more common. Cut-off read from the data, not from the text of the source, unless noted: active = inhibition above about 30%; inconclusive = no clear call, values can overlap the other calls; inactive = below that.

SMILES	PfHsp40 rescue	MazEF act	BoNT A protease	Autofluor counter	Anthrax LF inh2	BoNT F protease
O=C(CN1C(=O)COc2ccc(Cl)cc21)Nc1ccc2c(c1)OCCO2	0	0	?	17358	0	0
CCOc1nc(C)ccc1-c1noc(-c2ccccn2)n1	0	0	0	0	0	0
Cc1ccc(CN2CCNC(=O)C2CC(=O)O)cc1 (stereo unspecified)	0	0	0	0	0	0
CCCCn1c(O)c(/C=C2\C=Nc3ccccc32)c(=O)[nH]c1=O	0	254.7	0	0	0	0
CCOC(=O)C1CCN(C2CC(=O)N(c3cccc(Cl)c3)C2=O)CC1 (stereo unspecified)	176.4	0	0	0	0	0
CC(C)OC(=O)c1cccnc1SCC(=O)N(C)c1ccccc1	0	0	0	0	0	0
COCCNc1nc2c(c(=O)n(Cc3ccc(OC)cc3)c(=O)n2C)n1C	0	0	0	22936	0	0
O=C(/C=C/c1ccc(Br)o1)NCc1ccccc1	0	0	0	0	0	0
Cc1ccc(-c2nnn(CC(=O)N(Cc3ccco3)C(C(=O)NC(C)(C)C)c3cccs3)n2)o1 (stereo unspecified)	0	0	0	22756	0	0
O=C(N/N=C/c1cc2c3c(c1O)CCCN3CCC2)c1ccccc1O	176	0	0	0	0	0
Cc1cc(C)nc(NN2C(=O)/C(=C/c3ccc(O)cc3)SC2=S)n1	0	0	0	0	0	0
COc1ccc(OC)c(-c2c3cc(O)c(=O)cc-3oc3cc(O)c(O)cc23)c1	286.7	+	0	0	0	0
CCCCN1CC(=O)N2[C@@H]3c4cc(Br)ccc4OC[C@@H]3[C@H](C(=O)OCC)[C@]2(C)C1=O	0	61.5	0	0	0	0
CCCN=C1N(C)C[C@@H]2[C@@H]3C(=O)N(Cc4ccccc4)C(=O)[C@@H]3[C@](Cc3ccccc3)(C(=O)OC)N12	0	0	0	0	0	0
Cc1cccc(NC(=O)c2nc[nH]c2C(=O)Nc2ccccc2F)c1	-	0	0	0	0	0
Cc1ccc(NS(=O)(=O)c2ccc(N3CCN(c4ccc(O)cc4)CC3)c([N+](=O)[O-])c2)c(C)c1	70	0	0	0	0	0
CC1CN(C(=O)c2cc3c(=O)n4ccccc4nc3s2)CC(C)O1 (stereo unspecified)	0	0	0	16544	0	0
C=CCn1c(O)c(N=NC(=S)Nc2cccc(C)c2)c2ccccc21	0	0	30	0	0	0
COc1ccc(N2CCN(CCCNC(=O)C3(S(=O)(=O)c4ccc(Cl)cc4)CC3)CC2)cc1	?	0	?	26083	0	0
O=C(CNC(=O)c1ccccc1)OC(C(=O)c1ccccc1)c1ccccc1 (stereo unspecified)	0	0	0	0	0	0
O=C(Nc1ccccc1)c1cc2c(=O)c3ccccc3oc2nc1C(F)(F)F	0	0	0	0	0	0
N#Cc1sc2nc(-c3cccs3)cc(-c3ccccc3)c2c1N	0	0	0	0	0	0
CCCCNS(=O)(=O)c1cccc(NC(=O)[C@@H]2O[C@H](CO)[C@@H](O)[C@H]2O)c1	-	-	0	0	0	0
CC1=C(C(=O)N2CCCCCC2)CC(CC(=O)NCCN2CCOCC2)C(=O)N1CCCN1CCCC1=O (stereo unspecified)	-	-	0	0	0	0
OCCN1CCN(c2ncnc3c2c(-c2ccccc2)cn3-c2ccc(F)cc2)CC1	0	0	0	0	0	0
SMILES	PfHsp40 rescue	MazEF act	BoNT A protease	Autofluor counter	Anthrax LF inh2	BoNT F protease
O=[N+]([O-])c1ccc(Sc2cccc[n+]2[O-])c2nonc12	683.2	103.5	0	0	0	0
Cn1c(=O)n(CC(=O)Nc2cccnc2)c2ccccc21	0	0	0	0	0	0
Cc1oc2c(C)c(O)ccc2c(=O)c1-c1ccc2ccccc2n1	0	0	0	19935	0	0
COc1ccc(C(CNC(=O)C(C)c2ccc3cc(OC)ccc3c2)N(C)C)cc1 (stereo unspecified)	0	0	0	0	0	0
C=C1CC2(CC(c3ccccc3)OC(c3ccccc3)C2)OC1=O (stereo unspecified)	0	0	0	0	0	0
CS(=O)(=O)c1[nH]nc(-c2ccccc2Cl)c1C#N	-	0	-	-	-	-
CCN(CC)S(=O)(=O)c1ccc(S(=O)(=O)NCC2CCCO2)cc1 (stereo unspecified)	0	0	0	0	0	0
COc1cccc(NC(=O)C(C#N)Cc2ccncc2)c1 (stereo unspecified)	0	0	0	19544	0	0
CC(=O)Nc1nonc1NC(=O)CSc1ccccn1	0	0	0	?	0	0
COc1ccc2c(c1)C(c1cccs1)=NNC(c1ccncc1)=N2	0	242	0	0	0	0
CN(C)C(=O)N1CCN(C(=O)c2ccco2)CC1	0	0	0	0	0	0
CCOc1cc(/C=C(\C#N)c2[nH]nc(N)c2C#N)ccc1O	0	0	0	23984	0	0
Cc1ccc(C(=O)C(OC(=O)CN2C(=O)c3ccccc3C2=O)c2ccccc2)cc1C (stereo unspecified)	0	0	0	22707	0	0
CN(C)c1ccc(/C=C/c2cc[n+](C)c3ccccc23)cc1	?	0	?	0	?	?
Cc1cc(C)cc(C(=O)N2CC(C)OC(C)C2)c1 (stereo unspecified)	0	0	?	22829	0	0
CCN1CCN(CCNC(=O)CCCCCn2c(=O)[nH]c3cc(C(=O)OC)ccc3c2=O)CC1	0	0	0	23054	0	0
O=C(COc1ccc(F)cc1)Nc1ccc(-n2cnnn2)cc1	0	0	?	20385	0	0
CC1(C)CC(=O)C(C(c2ccco2)C2C(=O)CC(C)(C)CC2=O)C(=O)C1	0	0	0	23157	0	0
COc1cccc(NC(=O)N2CCCC2C(=O)NC23CC4CC(CC(C4)C2)C3)c1 (stereo unspecified)	0	0	0	0	0	0
CCc1ccc2cc(F)cc(F)c2n1	-	-	0	0	0	0
O=C(COC(=O)c1ccc([N+](=O)[O-])o1)NC1CCCC1	0	0	0	0	0	0
Cc1nc(-c2nc(-c3c(C(=O)NNC(=O)Nc4ccccc4)noc3C)cs2)cs1	0	0	?	0	0	?
CCCn1c(=S)[nH]c2cc(C(=O)NCC3CCCO3)ccc2c1=O (stereo unspecified)	0	0	0	0	0	0
CCCn1c(=O)c(C(=O)Nc2ncccc2C)c(O)c2ccccc21	0	0	0	0	0	0
CCCCCc1cc(O)c2c(C)cc(=O)oc2c1	55.8	0	0	23187	0	0
CN1CCN(S(=O)(=O)c2cccc3nsnc23)CC1	0	0	0	0	0	0
COC(=O)COc1ccc(S(=O)(=O)NCCC2=CCCCC2)cc1C	0	0	0	22566	0	0
CCCCn1c(N)c(N(CC(C)C)C(=O)CCNC(=O)c2ccc(Cl)cc2)c(=O)[nH]c1=O	0	0	0	0	0	0
COc1ccc(C=NCCC2(O)CC(C)N(C)CC2C)cc1 (stereo unspecified)	0	0	0	0	0	54
COC(=O)[C@@H](NC(=O)NCc1cccs1)C(C)C	0	0	0	18068	0	0

Screens: PubChem, several laboratories
